ELG1 DNA repair: qHTS screen for small molecules that inhibit ELG1-dependent DNA repair in human embryonic kidney (HEK293T) cells expressing luciferase-tagged ELG1 | AID 504467, 2011 | Potency, µM (highest dose often 46.1 µM), for inactives: top-dose activity change, negative = inhibition, usual class: inhibitors | HEK293T ELG1-luciferase reporter, luminescence, 16 h; DNA damage induced by 5-fluorouridine | 330,000 tested, 2.3% active; also: % is scaled to controls: 0 for no effect and ±100 for the full control effect; nearly all actives have a fitted effect of over 55% in size
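Cells (2,000 per well) received 5-fluorouridine plus test compound or DMSO and were incubated 16 hr at 37 °C, 5% CO2. Luciferase activity was read by luminescence 30 min after ONE-Glo addition; signal suppression marked inhibition of damage-induced ELG1 function.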
MCF10A rerep: A quantitative high throughput screen for small molecules that induce DNA re-replication in MCF 10a normal breast cells; MCF 10A DNA re-replication, Hoechst nuclear intensity, 48 h; Potency, µM (series often up to 46.1 µM), without a hit: top-dose activity, positive = re-replication, most hits filed as activators; 350,000 tested, 2.9% active; also: % of control where 0% means no effect; nearly all actives have a fitted effect of over 50% in size
RORg inh: qHTS for inhibitors of ROR gamma transcriptional activity | Nuclear receptor ROR-gamma (Mus musculus), P51450 | Drosophila S2 Gal4-RORgamma UAS-luciferase reporter, 20 h | Potency, µM (highest dose often 53.6 µM), inactives show top-dose activity change, negative = inhibition, hits mostly inhibitors | 310,000 tested, 5.4% active; also: % is scaled to controls: 0 for no effect and ±100 for the full control effect; nearly all actives have a fitted effect of over 60% in size
Target sequence (P51450 whole entry, looked up, the tested form may be a part): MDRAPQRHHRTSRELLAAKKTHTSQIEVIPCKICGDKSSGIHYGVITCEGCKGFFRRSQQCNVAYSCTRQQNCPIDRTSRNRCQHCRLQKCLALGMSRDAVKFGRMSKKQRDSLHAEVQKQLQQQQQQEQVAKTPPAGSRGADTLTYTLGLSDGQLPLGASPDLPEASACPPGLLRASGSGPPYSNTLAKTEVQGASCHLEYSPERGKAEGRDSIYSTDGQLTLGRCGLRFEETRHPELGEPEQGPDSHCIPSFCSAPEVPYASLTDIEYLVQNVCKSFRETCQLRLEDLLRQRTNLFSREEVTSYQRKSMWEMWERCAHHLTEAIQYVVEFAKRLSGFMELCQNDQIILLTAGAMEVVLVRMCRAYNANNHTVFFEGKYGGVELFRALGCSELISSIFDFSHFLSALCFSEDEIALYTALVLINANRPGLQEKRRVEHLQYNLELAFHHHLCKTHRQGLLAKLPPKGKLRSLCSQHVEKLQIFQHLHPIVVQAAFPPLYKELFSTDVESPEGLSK
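Using a luciferase readout, inhibitors were identified by reduced reporter activity in Drosophila cells coexpressing a copper-inducible Gal4–ROR gamma fusion and UAS-driven Photinus luciferase, incubated 20 hr after 700 uM copper sulfate.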
SW480 rereplic: A quantitative high throughput screen for small molecules that induce DNA re-replication in SW480 colon adenocarcinoma cells | SW480 DNA re-replication, Hoechst DNA content imaging, 48 h | Potency, µM (series often up to 46.1 µM), for inactives: top-dose re-replication activation, actives largely listed as activators | 340,000 tested, 1.8% active | AID 624297, 2012; also: % of control where 0% means no effect; nearly all actives have a fitted effect of over 55% in size
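Per well, 250 cells were exposed to pinned compound for 48 hr. Nuclear DNA was visualised with Hoechst (40 min, 37 C) and total object intensity recorded by fluorescence scanning.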
VP16 counter: VP16 counterscreen qHTS for inhibitors of ROR gamma transcriptional activity | 310,000 tested, 3.5% active | AID 2546, 2010 | Potency, µM (series often up to 53.6 µM), inactives show top-dose activity, negative = inhibition, hits mostly inhibitors | Drosophila S2 Gal4-VP16 UAS-luciferase, luminescence, 20 h;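 also: Gal4-VP16 expression switched on by copper sulfate through the metallothionein promoter; % is scaled to controls: 0 for no effect and ±100 for the full control effect; nearly all actives have a fitted effect of over 50% in size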
An asterisk follows results filed as active; ? = inconclusive; . = no result given; [ ] = remark or other dose. Compounds with a hit are over-represented: about 10% of the library has one in this group of screens. Calls follow the shape of the dose curve; as a rule, active = well fitted curve in the direction sought with a large enough effect; inconclusive = small, poorly fitted or top-dose-only effect, or another doubt; inactive = no such curve, though single readings can be large; an effect the other way counts as inactive or inconclusive. Potency is read from the fitted curve at half-maximal effect.

SMILES	ELG1 DNA repair	MCF10A rerep	RORg inh	SW480 rereplic	VP16 counter
O=S(=O)(NCCc1ccccc1)c1cccc2nsnc12	-13%	5.2µM*	-15%	?	18%
CO/N=C(\CCC(=O)O)c1cccs1	-3%	-4%	-9%	?	-10%
O=C(N[C@H]1C/C=C\C[C@H](CC(=O)N(CCO)Cc2ccccc2)C(=O)N[C@@H](c2ccccc2)COC1=O)OCC1c2ccccc2-c2ccccc21	13%	1%	.	-1%	.
CCc1cc2c(=O)c(-c3ccc4c(c3)OCCO4)c(C)oc2cc1OS(C)(=O)=O	23µM*	?	-4%	?	20µM*
S=C(NCc1ccccc1)Nc1cccc(Cl)c1	-15%	-3%	5.6µM*	-6%	13µM*
Cc1cccc(NC(=S)NNC(=O)CCn2nc(C)c([N+](=O)[O-])c2C)c1	17%	-3%	1.8µM*	?	0%
Cc1cccc(NC(=O)/C(C#N)=C/c2ccc(Sc3ccccc3)o2)c1C	2%	18µM*	-13%	?	-17%
Cn1c2ccccc2c2c(C(=O)N3CCN(c4ccccc4)CC3)cn(C3CCCC3)c(=O)c21	?	12%	11%	-2%	-5%
Cc1ccc(N2C(=S)NC3c4cc(Cl)ccc4OC2(C)C3C(=O)N(C)C)cc1 (stereo unspecified)	6%	14%	11µM*	9%	-20%
CCCCC1(Br)C(=O)N(c2ccccc2)N(c2ccccc2)C1=O	19%	11%	.	1%	.
COc1ccc(/C=C2/SC(=S)N(CCCC(=O)N3CCN(C)CC3)C2=O)cc1	?	?	1.4µM*	-2%	2.5µM*
CCCc1nc(SCC(=O)NCC2CCCO2)c2c(=O)n(C)c(=O)n(C)c2n1 (stereo unspecified)	0%	-2%	-18%	3%	2%
Cc1nc2c(-c3ccc(Cl)cc3)cnn2c(N)c1-c1ccc(F)cc1	?	-1%	-42%	17%	-19%
Cc1cc(C(=O)CCl)c(C)n1CCc1ccc(Cl)cc1	?	16µM*	13µM*	5.2µM*	?
Cc1ccc(Cn2c(CCNc3nc(-c4ccc(Cl)c([N+](=O)[O-])c4)cs3)nc3cc(C(=O)NCCCO)ccc32)cc1	.	?	.	-2%	.
C/C(=N/NC(=O)c1cc(-c2cccc([N+](=O)[O-])c2)n[nH]1)c1cccc(O)c1	?	1%	0%	?	-8%
CC(=O)c1cc(NC(=O)c2ccc([N+](=O)[O-])cc2)c(=O)oc1C	-5%	16µM*	?	25%	?
COc1ccc(Cn2c(=N)c(C(=O)NCC3CCCO3)cc3c(=O)n4ccccc4nc32)cc1 (stereo unspecified)	-15%	15µM*	-11%	?	11%
CC(Cl)C(=O)NC(=O)NC12CC3CC(CC(C3)C1)C2 (stereo unspecified)	?	16%	29%	.	17%
O=[N+]([O-])c1ccc(/C=C/C2=NN(c3ccccc3)C(c3ccco3)C2)cc1 (stereo unspecified)	-18%	?	?	0%	20µM*
Cc1cnc(CN(C)C(=O)CC2C(=O)NCCN2CCCc2ccccc2)[nH]1 (stereo unspecified)	10%	9%	-6%	-1%	2%
O=C(Nc1ccc(Cl)cc1)Nc1ccccc1Sc1ncc([N+](=O)[O-])s1	?	?	11µM*	?	?
COc1cccc(/C=N/NC(=O)C[n+]2ccccc2)c1OC	20%	?	-8%	-4%	-5%
Cn1c(-c2c(N)n(C3CCCC3)c3nc4ccccc4nc23)nc2ccccc21	?	5.2µM*	3.5µM*	12µM*	5.6µM*
COc1ccc(OC)c(C(=O)/C=C/c2ccccc2C(F)(F)F)c1	?	?	13µM*	?	?
SMILES	ELG1 DNA repair	MCF10A rerep	RORg inh	SW480 rereplic	VP16 counter
Cc1cc(NC(=NC2CC2)c2ccccc2F)n(-c2ccccc2)n1	-9%	-2%	-13%	-21%	3%
CCCN1C[C@H](CSC)C[C@H]2c3cccc4[nH]cc(c34)C[C@@H]21	.	.	-12%[16.9 µM]	.	-3%[17 µM]
CCN(Cc1ccncc1)C(=O)CSc1ccc2ccccc2c1	?	-2%	14%	-3%	3%
C=CCn1cc(C(=O)NCC2CCCO2)c(=O)c2cc(S(=O)(=O)N3CCCCCC3)ccc21 (stereo unspecified)	10µM*	0%	30%	0%	6%
CCOC(=O)c1ccc(NC(=S)NN2CCOCC2)cc1	?	23µM*	?	-1%	?
CN1[C@H](CC(=O)c2ccccc2)CCC[C@H]1C[C@H](O)c1ccccc1	.	.	8%	.	1%
Cc1ccc(NC(=O)c2nc[nH]c2C(=O)NCCCCCNC(=O)OC(C)(C)C)cc1	23µM*	?	.	-3%	.
O=C(/C=C/c1ccccc1O)c1ccco1	14%	15µM*	7.9µM*	?	11µM*
O=C(Nc1ccc(S(=O)(=O)N2CCCC2)cc1)c1ccc(CN2CCOCC2)cc1	?	4%	?	-6%	-6%
COc1nc(OC)nc(N2CCCCCC2)n1	3%	21µM*	-41%	-2%	1%
CCC(C)Nc1nc(Cl)nc(N(C#N)CN2C(=O)c3ccccc3S2(=O)=O)n1 (stereo unspecified)	-14%	?	-29%	?	0%
CN(Cc1ccccc1)S(=O)(=O)c1nnc(NC(=O)c2ccc(F)cc2)s1	8%	2%	-10%	-5%	-20%
CCOC(=O)Cc1cc(-c2ccc(F)cc2)nc2ccc3ccccc3c12	12%	27%	-21%	-3%	-12%
C[C@@H](C(=O)NCc1ccc(S(C)(=O)=O)cc1)[C@H]1C[C@]1(C)[C@H](NC(=O)OCc1ccccc1)c1ccccc1	?	7%	8.9µM*	?	-8%
COc1ccc(CC(=O)Oc2ccc(Cl)cc2Br)cc1S(=O)(=O)N1CCOCC1	12%	0%	.	-9%	.
O=C(c1ccc(F)cc1F)N1CCC(N2CCC(C(=O)N3CCOCC3)CC2)CC1	8%	1%	-19%	4%	-15%
[2H]c1c([2H])c([2H])c(-c2nc(N3CCCCCC3)sc2C(=O)c2ccccc2)c([2H])c1[2H]	?	7.3µM*	-10%	?	-9%
O=C(COc1ccccc1-c1ccccc1)N/N=C/c1cccc2ccccc12	-4%	0.46µM*	-4%	?	-18%
COc1ccc2nc(C)cc(NCc3cccc(C(F)(F)F)c3)c2c1	-13%	21µM*	2%	23µM*	-7%
Cc1ccc(OCc2nc(-c3ccccn3)n[nH]2)cc1	?	22%	3.2µM*	10%	5µM*
Cc1ccc(CNC(=O)c2cc3c(=O)n4cccc(C)c4nc3n(CC3CCCO3)c2=N)cc1 (stereo unspecified)	-1%	.	-9%	.	-6%
O=C(NC(=S)NCc1cccnc1)c1ccc([N+](=O)[O-])cc1	5%	-3%	8.9µM*	-2%	?
Cc1onc(-c2ccccc2Cl)c1C(=O)OCC(=O)Nc1cccc(S(=O)(=O)N(C)C)c1	16µM*	12%	-8%	9%	?
COc1cccc(Cn2c(=O)c(-c3cccs3)nc3cnc(N4CCN(C)CC4)nc32)c1	.	.	-24%	.	-2%

Assay outcomes (PubChem BioAssay)
